56 molecules from PubChem BioAssay AID1159606 (Sanford-Burnham Center for Chemical Genomics, 2016) can be followed below.

Several values for one entry are separate records, joined by “and”; a condition that tells them apart may be missing. Equal values may be shown once. The whole screen tested about 360,000 compounds, of which about 7,300 (2%) were called active. The full list was thinned out, with actives kept by preference. A number with no mark means an inactive call. Rule as the data show it: active = inhibition above about 50%; inactive = the rest.

A short description of this assay: blockers of TWEAK-induced Fn14 reporter activity – luciferase reporter cells, uHTS, primary screen (AID 1159606). Particulars: TWEAK-stimulated Fn14 reporter cells, luciferase luminescence, 8 h; at 10 µM; active compounds read high.
`CCCCn1nnnc1C1(C)CCC(=O)N1Cc1ccc(OC)c(OC)c1` (stereo unspecified): the inhibition (in general, the change of the read-out against control, counted positive when it falls) was 2.84%.

As for `CCOC(=O)c1c(-c2ccccc2)csc1NC(=S)NC(=O)c1ccccc1`, the inhibition is 57.9% (active).

For `O=c1cc(N2CCCCC2)c(-c2ccccc2)nn1Cc1cccc(F)c1`, the inhibition is -1.41%.

As to `Cc1ccc(CS(=O)(=O)c2ncc(Cl)c(C(=O)Nc3nnc(C)s3)n2)cc1`, the inhibition is 96.5% (active).

As for `CC(C)CN(C(=O)CSc1ncnc2sccc12)C1CCS(=O)(=O)C1` (stereo unspecified), the inhibition is 4.56%.

Consider `O=C(Cc1ccccc1)Nc1ccc(NC(=O)c2cccnc2)cc1`, for which the inhibition was 2.31%.

In the case of `CCCCCCCCN1C(=O)[C@H](CC(=O)NCC23CC4CC(CC(C4)C2)C3)C[C@@]2(C(=O)OC)CCCCC=C12`, the inhibition is 8.39%.

As to `COc1ccc(C(=O)CSc2n[nH]c(N)n2)cc1`, the inhibition was -14.2%.

In the case of `COc1ccc(OC)c(CN2C(=O)CCC2(C)c2nnnn2Cc2ccccc2)c1` (stereo unspecified), the inhibition was -0.14%.

Regarding `Cc1ccc2oc(=O)c3cnn(CC(=O)N4CCCCCC4)c3c2c1`, the inhibition was -7.9%.

With `Cc1cc2nc(-c3ccc(NC(=O)c4cccnc4)cc3)oc2cc1C`, the inhibition was 52.2% (active).

As to `CCOC(=O)[C@]12CCC=C1N(CCC1=CCCCC1)C(=O)[C@H](CC(=O)NCc1ccc(C)o1)C2`, the inhibition is 5.47%.

Take `Cc1cc(OCCOc2cccc3cccnc23)c(C)cc1Cl`: the inhibition is -15.2%.

Consider `CCN1CCN(CCNC(=O)c2ccc3c(c2)NC(=O)/C(=C\c2cccc(Cl)c2)S3)CC1`, for which the inhibition was -66.6%.

For `CCc1cccc(C)c1N(C(=O)Cn1c(CO)nc2ccccc21)C(C)COC` (stereo unspecified), the inhibition was -17.5%.

For the molecule `Cc1cccc(CN2CCN(C3CN(Cc4ccccc4)S(=O)(=O)C3)CC2)c1` (stereo unspecified), the inhibition was -19.1%.

In the case of `Cc1ccc(-c2cn3cc([N+](=O)[O-])ccc3n2)cc1`, the inhibition is 76.3% (active).

In the case of `Cc1ccc(S(=O)(=O)n2oc(=O)c(C3CCCCC3)c2N)cc1`, the inhibition is 2.92%.

For the molecule `O=C(Nc1cccc(-c2nnc(-c3ccccc3)o2)c1)C1CCCO1` (stereo unspecified), the inhibition was 10.7%.

`Clc1ccc2nc(CSc3ccccc3)cn2c1`: the inhibition is 59.6% (active).

Consider `CCc1ccc(CN(C)C(=O)CCc2nnc(-c3ccc(-c4ccccc4)cc3)o2)nc1`, for which the inhibition is 35.3%.

With `O=C(Cn1cnc2cc([N+](=O)[O-])ccc2c1=O)NC(=O)NCc1ccccc1`, the inhibition is -1.13%.

As to `COC(=O)[C@H]1[C@H]2C[C@H]3c4[nH]c5ccccc5c4CCN3C[C@@H]2CC[C@@H]1O`, the inhibition is 27.2% and 5.66%.

Consider `COc1ccc(C(=O)NC(C)c2nccs2)cc1OC1CCN(C(C)C)CC1` (stereo unspecified), for which the inhibition is -14.2%.

Consider `CC(=O)N1CCN(S(=O)(=O)c2c(F)cc(F)c(Cl)c2F)CC1`, for which the inhibition is -11.6%.

As for `CCOC(=O)C1CCCN(C(=O)C2CCN(S(=O)(=O)c3ccc(Cl)c(C(F)(F)F)c3)CC2)C1` (stereo unspecified), the inhibition is -2.02%.

`CC1(C)O[C@@H]2CC3C4C[C@H](F)C5=CC(=O)C=CC5(C)C4C(O)CC3(C)[C@]2(C(=O)CO)O1` (stereo partly specified): the inhibition is -4.61%.

Turning to `COc1cc(OC)cc(C2=Cc3ccccc3C(CC(=O)c3ccco3)N2c2ccc(-c3cnc(OC)nc3)cc2)c1` (stereo unspecified), the inhibition was 16.7%.

Turning to `CCCc1nn(C)c2c(=O)[nH]c(-c3cc(S(N)(=O)=O)ccc3OCC)nc12`, the inhibition is -1.76%.

Take `O=C(Nc1cccc(NC(=O)N2CCN(c3ccccc3)CC2)c1)N1CCN(c2ccccc2)CC1`: the inhibition was 86.3% (active).

Take `COC(=O)N(C)C[C@@H]1OCc2cnnn2CCCC(=O)N([C@@H](C)CO)C[C@@H]1C`: the inhibition is 19.1%.

On to `CCCCCCN1CCN(C2CN(Cc3cn(CCCCCC)nn3)S(=O)(=O)C2)CC1` (stereo unspecified), for which the inhibition was 6.81%.

As for `C#CCN(N(C)c1ncc(C(F)(F)F)cc1Cl)S(=O)(=O)c1ccc2ccccc2c1`, the inhibition was 18%.

Turning to `Cc1nc(-c2ccc(NC(=O)c3cccs3)cc2)cs1`, the inhibition is 69% (active).

As for `CCOc1cccc(/C=C/c2ccc3ccccc3n2)c1OC(C)=O`, the inhibition was 60% (active).

As to `COc1cc(CC(=O)Nc2nc(-c3ccc(F)c(F)c3)cs2)cc(OC)c1OC`, the inhibition was 60.3% (active).

`Cc1cc([N+](=O)[O-])nn1CC(=O)Nc1ccc(Cc2ccncc2)cc1`: the inhibition was 8.17%.

On to `CCc1ccc(NC(=O)C(=O)NNC(=O)c2cccs2)cc1`, for which the inhibition was -12.2%.

In the case of `COc1ccc(/C=N/NC(=O)C(C)N(c2ccc(OC)cc2)S(C)(=O)=O)cc1` (stereo unspecified), the inhibition is 6.28%.

As to `CCOc1ccc(Br)cc1S(=O)(=O)N1CCC(C(=O)O)CC1`, the inhibition was 0.18%.

In the case of `CCOC(=O)c1c(C)[nH]c(C)c1S(=O)(=O)NCCCc1ccco1`, the inhibition was -7.27%.

With `O=C(OCC(=O)N1CCN(C(=O)c2ccco2)CC1)c1cccc(O)c1`, the inhibition is -18.9%.

As to `COc1cc(C(=O)NCc2nnc(SCC(=O)c3ccc(Cl)cc3)o2)cc(OC)c1OC`, the inhibition is -10.8%.

With `Cc1ccc(N(CC(=O)Nc2cc(C)cc(C)c2)S(=O)(=O)c2cccc3nonc23)cc1`, the inhibition is 9.38%.

Regarding `CCC(C)NC(=O)c1ccccc1NC(=O)c1ccccc1N(C)S(C)(=O)=O` (stereo unspecified), the inhibition was -11.3%.

Regarding `CCOC(=O)C1CCCN(C(=O)c2cc(-c3cccs3)oc2C)CC1` (stereo unspecified), the inhibition was 31.6%.

Consider `CCOC(=O)c1sc(NC(=O)c2sc(C)nc2C)nc1C`, for which the inhibition was -39.5%.

With `COc1cccc(NC(=O)CC(c2ccc(OC(C)C)cc2)c2ccccc2OC)c1` (stereo unspecified), the inhibition is -21.3%.

Regarding `O=C(Nc1ccc2ccccc2c1)Nc1ccc2snnc2c1`, the inhibition is 74.8% (active).

As to `S=c1[nH]nc(-c2ccco2)n1/N=C/c1ccc(Br)s1`, the inhibition is -5.12%.

With `Cc1ccc(CN(CC(=O)NCC2CCCO2)S(=O)(=O)c2ccc(C)cc2)cc1` (stereo unspecified), the inhibition is 5.7%.

Turning to `Cc1ccc(-c2cn3cc(C)ccc3n2)cc1`, the inhibition is 105% (active).

For `Nc1[nH]c(C(=O)c2ccccc2)c(-c2ccncc2)c1C(=O)NCc1cccc2ccccc12`, the inhibition was 36%.

For `COC(=O)c1c(-c2ccc(C)cc2)csc1N`, the inhibition was -2.01%.

In the case of `FC(F)(F)c1cc(C(F)(F)F)c2ccc(N3CCN(c4ccccc4)CC3)nc2n1`, the inhibition was -12.2%.

Take `O=C(COC(=O)C1CCN(S(=O)(=O)c2ccc3c(c2)OCCO3)CC1)Nc1ccccc1OC(F)F`: the inhibition was -22.5%.
